SMILES strings stand for the structures. Values joined by “and” are separate entries in the source; they are usually repeats but may differ in a detail not shown here. Equal entries are not always repeated. The whole screen tested about 310,000 compounds, of which about 11,000 (3.5%) were called active. Entries that show only a call come without a potency. Not shown: some 8% with an inconclusive outcome. Calls follow the shape of the dose curve; as a rule, active = well fitted inhibition curve with a large enough effect; inconclusive = small, poorly fitted or top-dose-only effect, or effect the other way; inactive = flat fitted curve, though single readings scatter. The sample as a whole holds a higher share of actives than the screen did.
Potency is read from the fitted curve at half-maximal effect.

The nature of the assay: VP16 counterscreen qHTS for inhibitors of ROR gamma transcriptional activity.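 Also: Gal4-VP16 expression switched on by copper sulfate through the metallothionein promoter; nearly all actives have a fitted effect of over 50% in size.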 As to conditions: Drosophila S2 Gal4-VP16 UAS-luciferase, luminescence, 20 h; series mostly up to 53.6 µM. (The purpose of a counterscreen is to sort out artefacts and off-target activity.)
Take `COc1ccc(NC(=O)Nc2cccc3cccnc23)cc1`: the Potency result is “inactive”.

In the case of `COc1ccc(NC(=O)C2CCC(CNC(=O)[C@@H]3Cc4ccccc4CN3)CC2)cc1` (some centres undefined), the Potency entry was “inactive”. With `O=C(CSc1ccc(-c2ccccn2)nn1)Nc1ccccc1`, the Potency entry was “inactive”. Turning to `CCc1ccc(/C=N/NC(=O)c2ccc(OC3CCCC3)cc2)s1`, the Potency was 11.2 µM (active). On to `CCOc1ccccc1NC(=O)C12CC3CC(C1)CC(c1ccc(C)cc1)(C3)C2`, for which the Potency entry was “inactive”. Regarding `COc1cccc(Cn2cc(/C=N/NC(=O)c3cc(O)cc(O)c3)c3ccccc32)c1`, the Potency entry was “inactive”. Under `CC1CCCC(C)N1C(=O)CSc1nnnn1C1CCCC1` (centres undefined) stands “inactive”. Regarding `O=C(c1cc(-c2ccc(O)cc2)on1)N1CCOCC1`, the Potency entry was “inactive”. As to `COCCCNS(=O)(=O)c1cccc(S(=O)(=O)c2cccc(S(=O)(=O)NCCCOC)c2)c1`, the Potency entry is “inactive”. Regarding `COc1ccc(CCNC(=O)C(=O)NCC2OCCN2S(=O)(=O)c2ccc(F)cc2)cc1OC` (centres undefined), the Potency result is “inactive”. Turning to `O=[N+]([O-])c1cc([N+](=O)[O-])c(Oc2cc(F)cc(F)c2F)cc1NN1CCCCC1`, the Potency result was “inactive”.

For the molecule `CCOC(=O)c1c(C)[nH]c(=S)c(C#N)c1-c1ccccc1`, the Potency is 17.8 µM (active). `CC(C)c1nc(CNC(=O)CC2C(=O)NCCN2Cc2cccc(F)c2F)cs1` (centres undefined): the Potency result was “inactive”. Regarding `CC(=O)Nc1cccc(Nc2nc(-c3cccs3)nc3ccccc23)c1`, the Potency result is “inactive”. As to `Oc1ccc(Br)cc1/C=N/Nc1ccccn1`, the Potency is 10 µM (active). As to `CC(C)(C)c1ccc(Oc2ccc(N)cc2)cc1`, the Potency is 7.08 µM (active). Turning to `S=C(NCCc1ccccc1)Nc1ccccc1`, the Potency was 17.8 µM (active).

In the case of `CCc1ccc(/C=N/NC(=O)c2nnn(-c3nonc3N)c2CN2CCc3ccccc32)cc1`, the Potency entry was “inactive”. For `CCn1c(C)c(C)c2cc(C(=O)N3CCN(c4cccc(C)c4C)CC3)ccc21`, the Potency result was “inactive”. On to `CCOC(OCC)c1ccc(/C=C\c2nccc(N)n2)cc1`, for which the Potency result is “inactive”. For `O=C(Nc1cccc(F)c1)NC1CCCCCCC1`, the Potency entry is “inactive”.

As for `COc1ccc(N(C(=O)c2snc(C(N)=O)c2N)C(C(=O)NC2CCCC2)c2ccc(C)o2)c(OC)c1` (centres undefined), the Potency entry is “inactive”. For `O=C(N/N=C/c1sc(N2CCCCC2)nc1-c1cccs1)c1cccnc1`, the Potency is 10 µM (active).

With `CCc1ccc(-c2cc(C)no2)cc1S(=O)(=O)NCCc1ccc(S(N)(=O)=O)cc1`, the Potency result is “inactive”. For the molecule `CC(=O)c1nn(-c2cccc(C(F)(F)F)c2)c(=O)[nH]c1=O`, the Potency result is “inactive”. As to `CN(C)/C=C1/C(=O)Nc2ccccc21`, the Potency result was “inactive”.

For `Cc1cccn2cc(-c3cccc(S(=O)(=O)N4CCCCC4)c3)nc12`, the Potency result was “inactive”. Consider `O=C(NC(=S)NC1CCCCC1)c1ccc(Cl)cc1`, for which the Potency entry is “inactive”. As to `Cc1cc(C)cc(NC(=O)NC2CCCCCCC2)c1`, the Potency entry is “inactive”. For the molecule `O=C(NCCCN1CCOCC1)c1ccc2c(c1)N(Cc1cccc(F)c1)C(=O)c1ccccc1S2`, the Potency entry is “inactive”. To `C/C(=N\NC(=O)Cc1ccc(Cl)cc1)c1ccccn1` belongs 2.51 µM (active); to `Oc1ccccc1C1=NN(c2ccccc2)C(c2ccccc2)C1` (centres undefined), “inactive”; to `Cc1cccc(NC(=O)COC(=O)CCc2ccccc2)c1C`, “inactive”. As to `CCCOc1ccc(CNC(=O)C2CCN(c3nn4c(=O)cc(C)nc4s3)CC2)cc1`, the Potency entry is “inactive”.

Consider `CCC1=Nc2cc(C(=O)NCCN3CCCC3)ccc2Sc2ccc(C)cc21`, for which the Potency entry is “inactive”.

As to `Cc1ccc(N=Nc2c(C)[nH]n(-c3ccccc3)c2=O)cc1`, the Potency entry was “inactive”. On to `O=C(c1cnn(-c2ccc(Cl)cc2)c1)c1ccccc1O`, for which the Potency result is “inactive”. For the molecule `CCN(Cc1ccncc1)C(=O)CCc1ccccc1`, the Potency result is “inactive”. In the case of `COCCN(CCOC)S(=O)(=O)c1ccc(C(=O)Nc2nc3c(s2)CCc2ccccc2-3)cc1`, the Potency was 12.6 µM (active).

As for `c1ccc2c(Nc3ccncc3)nc(-c3ccoc3)nc2c1`, the Potency entry is “inactive”. As for `COC(=O)c1ccc(CSc2ccccc2C)o1`, the Potency entry was “inactive”. For the molecule `COc1cc(NS(=O)(=O)c2ccc3ccccc3c2)c2ncccc2c1`, the Potency is 708 nM (active) and 562 nM (active). On to `COc1ccc(C(=O)Nc2ncc3c(n2)-c2ccccc2CC3)cc1`, for which the Potency result was “inactive”. As to `O=C(NCCc1c[nH]c2ccccc12)c1cccc(Br)c1`, the Potency result is “inactive”. As for `COc1ccccc1N1CCN(C(=O)c2cc(=O)c3cc(C)ccc3o2)CC1`, the Potency result is “inactive”. For the molecule `COc1cc(/C=N/O)cc(Br)c1OS(=O)(=O)c1ccc(C)cc1`, the Potency is 11.2 µM (active). Under `CN(C)c1ccc(-c2nc(NCCN3CCOCC3)c3ccccc3n2)cc1` stands “inactive”. Regarding `O=C(c1cn(-c2ccccc2)nc1-c1cccnc1)N1CCCCC1`, the Potency entry is “inactive”. Under `CCOc1ccc(/C=N\NC(=O)c2c(C)nc3cc(C)ccn23)cc1` stands “inactive”. Consider `Cc1ccc(CNC(=O)c2c(-c3ccccc3)noc2C)cc1`, for which the Potency result was “inactive”.

In the case of `COc1cc(-n2c(C)nc3cc(C(=O)NCc4ccco4)ccc32)cc(OC)c1OC`, the Potency entry is “inactive”. For `Cn1c(=O)c2c(SCC(=O)NCC3CCCO3)nc(CC(C)(C)C)nc2n(C)c1=O` (centres undefined), the Potency entry is “inactive”. As for `COc1ccc(/C=N/NS(=O)(=O)c2ccc(NC(C)=O)cc2)cc1`, the Potency entry was “inactive”. For the molecule `COc1ccc(-c2cn3ccc(C)cc3n2)cc1`, the Potency was 5.01 µM (active). For the molecule `CCCCCNC(=O)Cc1ccc(OC)cc1`, the Potency result is “inactive”. For `O=C(CSc1nnc(-c2ccccc2O)o1)NC1CCCCC1`, the Potency result was “inactive”. Turning to `O=C(CCC(=O)N/N=C/c1ccc(Br)o1)N/N=C/c1ccc(Br)o1`, the Potency entry was “inactive”. Turning to `Oc1ccccc1C=NC1CCCCC1N=Cc1ccccc1O` (centres undefined), the Potency result is “inactive”. On to `CCOc1ccc(NC(=O)c2nc(SCC)ncc2Cl)cc1`, for which the Potency entry was “inactive”. Under `Cc1cc(=O)[nH]c(=S)[nH]1` stands “inactive”. Take `O=C(CSc1nc2nccnc2c(=O)n1Cc1cccs1)Nc1ccccc1F`: the Potency entry was “inactive”. Turning to `O=C(NC1CC1)C(Cc1ccccc1)NS(=O)(=O)c1ccccc1F` (centres undefined), the Potency result is “inactive”.

With `O=C(NCC(=O)N1CCN(c2ncc(C(F)(F)F)cc2Cl)CC1)c1ccc(Br)o1`, the Potency result was “inactive”. For the molecule `COc1ccc(CCNC(=O)NS(=O)(=O)c2ccc(C)cc2)cc1OC`, the Potency result was “inactive”. To `CC(C)=CCN1CCN(Cc2cc3ccccc3[nH]2)CC1CCO` (centres undefined) belongs “inactive”.

As to `O=C(NCc1ccccn1)c1cc(-c2ccccc2Cl)on1`, the Potency result was “inactive”. `Cc1ccnc(NS(=O)(=O)c2ccc(NC(=O)c3oc4ccc(F)cc4c3C)cc2)n1`: the Potency entry was “inactive”.

Take `Cc1c(NC(=O)Nc2ccccc2)cccc1[N+](=O)[O-]`: the Potency entry is “inactive”. On to `O=C(N/N=C/c1cccc2cccnc12)[C@H]1C[C@@H]1c1ccccc1`, for which the Potency was 8.91 µM (active). `C/C=C/C=N/NC(=O)c1ccncc1`: the Potency entry was “inactive”. Under `COc1ccc(NC(=O)C(C)N2c3cccc4cccc(c34)S2(=O)=O)c(OC)c1` (centres undefined) stands “inactive”; under `O=S(=O)(/C=C/c1ccccc1)N1CCNCC1`, “inactive”; under `O=C(Nc1ccccc1Cl)Nn1cnnc1`, “inactive”. To `CCOc1cc(NC(=O)c2ccccc2C(=O)O)c(OCC)cc1NC(=O)c1ccccc1F` belongs “inactive”; to `O=C(Nc1nnc(C2CC2)s1)c1ccccn1`, 4.47 µM (active). For `O=C(Nc1ccc(N2CCN(C(=O)c3ccccc3)CC2)c(Cl)c1)c1cccnc1`, the Potency is 17.8 µM (active).

`c1ccc(-c2noc(-c3cccs3)n2)nc1`: the Potency is 12.6 µM (active). Under `O=C(Cn1ncc2c3ccccc3n(Cc3ccccc3)c2c1=O)NCCCN1CCOCC1` stands “inactive”.

With `O=C(Nc1ccccc1)N1CCN(Cc2ccccc2)CC1`, the Potency result is “inactive”. With `Cc1ccc(CN2CCC(n3nccc3NC(=O)CCCc3ccccc3)CC2)o1`, the Potency entry was “inactive”. As for `Cc1nc2ccc(C(=O)N(C)CC3CCCN(CCc4ccc(Cl)cc4)C3)cc2[nH]1` (centres undefined), the Potency entry was “inactive”. To `CCOC(=O)c1cnc(Nc2nc3ccccc3o2)nc1CSC(=S)N1CCCCC1` belongs 1 µM (active); to `COC(=O)c1cccc(C(=O)N2CCC(CCC(=O)NCc3ccc(F)cc3)CC2)c1`, “inactive”. Consider `Cc1ccc(NC(=O)NC(=O)c2ccccc2)cc1F`, for which the Potency result was “inactive”. In the case of `Oc1cccc(C2c3[nH]c4ccccc4c3CCN2Cc2cnn(-c3ccccc3)c2)c1` (centres undefined), the Potency entry is “inactive”.

In the case of `COc1cccc(CNC(=O)COc2cc(O)c3c(c2)OC(C)(C)CC3=O)c1`, the Potency result is “inactive”. To `Cc1[nH]nc(-c2ccc(OCc3cnn(-c4ccccc4)c3)cc2O)c1Oc1ccc(Cl)cc1` belongs 3.98 µM (active); to `CCC(C)[C@H](NC(=O)N1CCn2c1nc1ccccc12)C(=O)NCc1ccc(OC)cc1` (some centres undefined), “inactive”; to `Cc1cc(C(=O)NCCc2ccc(Cl)cc2)c(C)o1`, “inactive”. Consider `CCN1C(=NCCc2cccnc2)N[C@@H](c2ccccc2)C(C(=O)OC)=C1C`, for which the Potency entry was “inactive”. With `COc1cc(C(=O)NCc2nnc(SCC(=O)Nc3nc4ccc(C)cc4s3)o2)cc(OC)c1OC`, the Potency is 3.16 µM (active). To `CN(C)/N=C/c1cc(Cl)cc([N+](=O)[O-])c1O` belongs “inactive”; to `Oc1ccc(N=Nc2nccs2)c(O)c1`, “inactive”; to `COc1ccc(CCNC(=O)c2c(C)nn(-c3ccccc3)c2Cl)cc1`, “inactive”.

Turning to `COC(=O)CSc1nccc(-c2cccs2)n1`, the Potency result was “inactive”. Regarding `CCCCNC(=S)N/N=C1\CCCCc2ccccc21`, the Potency was 4.47 µM (active). To `CCOc1ccc(C(=O)NC(=S)Nc2ccc(NC(=O)C(C)C)cc2)cc1[N+](=O)[O-]` belongs “inactive”; to `CC(C)(C)OC(=O)N/N=C/c1cn(-c2ccccc2)nc1-c1cccnc1`, “inactive”; to `COC(=O)c1ccc(NC(=O)Nc2ccc(C)cc2)cc1`, “inactive”. In the case of `Cc1ccc(-c2nn(-c3ccccc3)cc2/C=N/NC(=O)c2ccc3c(c2)OCO3)cc1`, the Potency entry is “inactive”. Regarding `CN(Cc1nc2ccccc2c(=O)[nH]1)Cc1cc(=O)oc2ccc3ccccc3c12`, the Potency result is “inactive”. Consider `COCCNc1ccc(-c2n[nH]c(=O)c3ccccc23)cc1[N+](=O)[O-]`, for which the Potency entry is “inactive”. `COc1cccc(NC(C)=[N+](C)CCNS(=O)(=O)c2ccc(Cl)cc2)c1`: the Potency result is “inactive”.

As for `CCN1CCN(C(c2cccnc2)c2cc(Cl)c3cccnc3c2O)CC1` (centres undefined), the Potency was 5.01 µM (active). Consider `O=C(CNc1cccc(S(=O)(=O)N2CCCCC2)c1)Nc1ccccc1F`, for which the Potency entry is “inactive”. With `C=C(C)COc1ccc(-c2nc(N)ncc2-c2ccccc2OC)c(O)c1`, the Potency entry was “inactive”. Take `O=C(Nc1nc(-c2ccc(-c3ccccc3)cc2)cs1)c1cnccn1`: the Potency was 2 µM (active).

With `CC(=O)Nc1cccc(OCC(=O)/C=C2\N(C)c3ccccc3C2(C)C)c1`, the Potency was 3.16 µM (active). Consider `O=C(CC1CCCCC1)NCc1ccccc1`, for which the Potency result was “inactive”.

Source of the values: PubChem BioAssay AID2546 (National Center for Advancing Translational Sciences (NCATS), 2010).
